# In the supplement of paper PMC10849652:
# The full data set covers some 7,900 targets. This sample favours those with a hit. About 0.6% of all pairs of compound and target were hits. Unmarked numbers belong to inactive results.
# Compound: Cc1ccc(NC(=O)c2ccc(CN3CC[C@H](N(C)C)C3)c(C(F)(F)F)c2)cc1Nc1nccc(-c2cncnc2)n1 [bafetinib]
# Assay: log2 fold change, soluble protein after heating vs DMSO (PISA); higher = thermal stabilisation; K562 cells, 10 uM, 30 min; active = over 0.2 and 3.5 SD of the protein, either way, in both replicates (recomputed)
# In short: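 Soluble protein was quantified by TMTpro 16plex LC-MS/MS after channel sums were equalised. It was obtained as the supernatant after 21,000xg for 90 min from pooled aliquots of K562 cells (2×10^6 cells/mL, 10 μM compound, 30 min) heated for 3 min across 48°C-58°C and extracted in PBS with 0.5% NP-40 at 4°C. Thermal stability values are relative to control samples and come from duplicates. They are given as log2 fold changes.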
# UniProt O95059, sequence (O95059 whole entry, looked up): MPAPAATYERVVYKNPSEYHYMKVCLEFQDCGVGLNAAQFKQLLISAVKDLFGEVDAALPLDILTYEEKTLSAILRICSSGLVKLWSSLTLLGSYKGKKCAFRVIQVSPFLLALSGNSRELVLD
# UniProt Q15382, sequence (Q15382 whole entry, looked up): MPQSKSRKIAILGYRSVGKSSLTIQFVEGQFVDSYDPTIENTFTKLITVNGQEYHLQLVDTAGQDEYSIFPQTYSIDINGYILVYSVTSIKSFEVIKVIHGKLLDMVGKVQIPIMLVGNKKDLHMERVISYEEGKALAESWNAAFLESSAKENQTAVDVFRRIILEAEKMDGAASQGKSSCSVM
# UniProt Q9NQG5, sequence (Q9NQG5 whole entry, looked up): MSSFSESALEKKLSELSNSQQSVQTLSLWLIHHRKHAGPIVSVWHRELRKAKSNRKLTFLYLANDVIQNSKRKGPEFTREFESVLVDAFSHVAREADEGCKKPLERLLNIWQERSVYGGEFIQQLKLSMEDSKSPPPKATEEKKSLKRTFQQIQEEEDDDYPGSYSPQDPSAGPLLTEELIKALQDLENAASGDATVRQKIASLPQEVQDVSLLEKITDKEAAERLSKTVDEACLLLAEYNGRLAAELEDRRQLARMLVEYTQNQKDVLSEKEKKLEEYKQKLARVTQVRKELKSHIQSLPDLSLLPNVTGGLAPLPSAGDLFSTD
# UniProt Q8IZV5, sequence (Q8IZV5 whole entry, looked up): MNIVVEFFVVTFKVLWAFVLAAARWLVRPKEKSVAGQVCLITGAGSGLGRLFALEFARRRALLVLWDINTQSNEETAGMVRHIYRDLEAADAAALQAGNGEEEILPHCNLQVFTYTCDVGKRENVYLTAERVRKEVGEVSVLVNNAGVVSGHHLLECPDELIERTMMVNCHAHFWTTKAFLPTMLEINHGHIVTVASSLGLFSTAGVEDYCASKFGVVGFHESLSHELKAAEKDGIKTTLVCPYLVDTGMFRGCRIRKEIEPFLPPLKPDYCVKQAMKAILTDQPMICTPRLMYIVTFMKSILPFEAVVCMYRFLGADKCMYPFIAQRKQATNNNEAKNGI
# UniProt P51148, sequence (P51148 whole entry, looked up): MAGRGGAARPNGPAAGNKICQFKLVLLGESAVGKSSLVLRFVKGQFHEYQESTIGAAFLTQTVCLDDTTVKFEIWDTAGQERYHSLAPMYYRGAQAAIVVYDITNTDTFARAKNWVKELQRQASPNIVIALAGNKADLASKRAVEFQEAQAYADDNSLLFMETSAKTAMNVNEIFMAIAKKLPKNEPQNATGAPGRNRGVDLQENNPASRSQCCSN
# UniProt Q99643, sequence (Q99643 whole entry, looked up): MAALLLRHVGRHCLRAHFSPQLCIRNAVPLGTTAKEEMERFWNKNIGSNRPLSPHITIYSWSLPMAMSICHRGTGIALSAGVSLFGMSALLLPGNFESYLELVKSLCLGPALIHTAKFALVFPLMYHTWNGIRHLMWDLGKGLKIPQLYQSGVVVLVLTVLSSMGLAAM
# UniProt Q96I25, sequence (Q96I25 whole entry, looked up): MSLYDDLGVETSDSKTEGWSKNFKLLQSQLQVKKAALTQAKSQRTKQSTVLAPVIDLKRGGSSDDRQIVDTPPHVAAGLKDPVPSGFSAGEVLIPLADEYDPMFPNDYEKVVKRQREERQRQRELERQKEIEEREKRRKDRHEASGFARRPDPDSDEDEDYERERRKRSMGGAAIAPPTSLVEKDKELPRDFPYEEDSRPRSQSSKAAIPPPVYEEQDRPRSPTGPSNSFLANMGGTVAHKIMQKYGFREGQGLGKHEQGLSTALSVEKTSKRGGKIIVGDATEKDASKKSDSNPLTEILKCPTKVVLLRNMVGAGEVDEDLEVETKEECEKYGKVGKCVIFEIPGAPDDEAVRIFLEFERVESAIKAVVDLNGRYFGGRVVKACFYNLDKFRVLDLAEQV
# UniProt P63208, sequence (P63208 whole entry, looked up): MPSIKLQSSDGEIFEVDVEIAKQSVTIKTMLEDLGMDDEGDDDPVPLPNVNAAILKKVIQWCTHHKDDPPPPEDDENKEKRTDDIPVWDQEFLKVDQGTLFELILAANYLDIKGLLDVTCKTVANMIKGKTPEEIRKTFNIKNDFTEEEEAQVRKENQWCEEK
# UniProt P51151, sequence (P51151 whole entry, looked up): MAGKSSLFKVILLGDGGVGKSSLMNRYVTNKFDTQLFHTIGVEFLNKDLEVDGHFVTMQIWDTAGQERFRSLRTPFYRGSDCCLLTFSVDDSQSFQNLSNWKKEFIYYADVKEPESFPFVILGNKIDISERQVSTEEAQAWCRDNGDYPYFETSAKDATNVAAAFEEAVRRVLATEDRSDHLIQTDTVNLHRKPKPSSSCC
# UniProt Q8WXD2, sequence (Q8WXD2 whole entry, looked up): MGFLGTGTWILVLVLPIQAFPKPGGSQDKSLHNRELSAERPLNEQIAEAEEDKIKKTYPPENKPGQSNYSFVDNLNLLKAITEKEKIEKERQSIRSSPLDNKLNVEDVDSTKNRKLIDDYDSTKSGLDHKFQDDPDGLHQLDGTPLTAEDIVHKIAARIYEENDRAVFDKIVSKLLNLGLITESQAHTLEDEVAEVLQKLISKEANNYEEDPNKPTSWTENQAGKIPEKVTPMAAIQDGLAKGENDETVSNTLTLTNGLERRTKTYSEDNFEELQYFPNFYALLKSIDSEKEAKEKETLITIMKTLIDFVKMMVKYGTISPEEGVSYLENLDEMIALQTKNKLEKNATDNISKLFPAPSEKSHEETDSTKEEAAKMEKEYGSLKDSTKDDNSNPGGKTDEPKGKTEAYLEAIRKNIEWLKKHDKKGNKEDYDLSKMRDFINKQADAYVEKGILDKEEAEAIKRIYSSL
# UniProt Q9NTZ6, sequence (Q9NTZ6 whole entry, looked up): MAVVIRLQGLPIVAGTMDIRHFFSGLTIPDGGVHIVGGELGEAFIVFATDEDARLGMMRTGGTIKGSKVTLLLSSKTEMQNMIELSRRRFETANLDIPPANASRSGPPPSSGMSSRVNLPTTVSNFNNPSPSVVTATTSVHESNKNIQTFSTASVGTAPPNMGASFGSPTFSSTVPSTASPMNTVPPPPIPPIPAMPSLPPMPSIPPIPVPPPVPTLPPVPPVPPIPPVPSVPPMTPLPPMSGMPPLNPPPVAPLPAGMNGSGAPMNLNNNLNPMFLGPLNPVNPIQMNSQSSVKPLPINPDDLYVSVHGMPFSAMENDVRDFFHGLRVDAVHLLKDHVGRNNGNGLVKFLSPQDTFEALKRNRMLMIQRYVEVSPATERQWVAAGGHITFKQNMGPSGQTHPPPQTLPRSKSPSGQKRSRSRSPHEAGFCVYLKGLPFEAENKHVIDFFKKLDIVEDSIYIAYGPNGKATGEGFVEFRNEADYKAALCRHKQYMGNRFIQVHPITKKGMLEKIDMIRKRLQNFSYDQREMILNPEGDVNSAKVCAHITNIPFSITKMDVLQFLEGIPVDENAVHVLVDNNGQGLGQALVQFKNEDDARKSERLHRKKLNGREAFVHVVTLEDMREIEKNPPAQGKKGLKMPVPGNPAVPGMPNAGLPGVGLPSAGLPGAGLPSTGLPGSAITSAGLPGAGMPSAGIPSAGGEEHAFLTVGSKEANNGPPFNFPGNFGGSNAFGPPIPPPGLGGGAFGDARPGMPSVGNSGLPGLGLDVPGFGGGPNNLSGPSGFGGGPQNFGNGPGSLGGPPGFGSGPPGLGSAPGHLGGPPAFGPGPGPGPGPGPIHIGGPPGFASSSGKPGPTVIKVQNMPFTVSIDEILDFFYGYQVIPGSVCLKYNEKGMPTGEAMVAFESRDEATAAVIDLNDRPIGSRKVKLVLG
# UniProt Q14498, sequence (Q14498 whole entry, looked up): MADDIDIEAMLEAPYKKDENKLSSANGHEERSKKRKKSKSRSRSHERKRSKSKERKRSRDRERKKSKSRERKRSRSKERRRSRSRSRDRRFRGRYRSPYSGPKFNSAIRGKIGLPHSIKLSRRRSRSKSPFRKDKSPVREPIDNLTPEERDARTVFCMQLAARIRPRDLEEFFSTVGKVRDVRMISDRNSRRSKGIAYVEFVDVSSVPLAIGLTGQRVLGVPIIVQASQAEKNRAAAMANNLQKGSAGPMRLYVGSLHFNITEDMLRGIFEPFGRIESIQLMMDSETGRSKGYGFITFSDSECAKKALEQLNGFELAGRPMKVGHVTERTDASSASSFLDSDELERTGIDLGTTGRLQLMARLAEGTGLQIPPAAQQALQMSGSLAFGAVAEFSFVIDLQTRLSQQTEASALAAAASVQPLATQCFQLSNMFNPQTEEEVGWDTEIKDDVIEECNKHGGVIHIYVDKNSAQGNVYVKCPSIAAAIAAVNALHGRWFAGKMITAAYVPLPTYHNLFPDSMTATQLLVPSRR
# UniProt P11233, sequence (P11233 whole entry, looked up): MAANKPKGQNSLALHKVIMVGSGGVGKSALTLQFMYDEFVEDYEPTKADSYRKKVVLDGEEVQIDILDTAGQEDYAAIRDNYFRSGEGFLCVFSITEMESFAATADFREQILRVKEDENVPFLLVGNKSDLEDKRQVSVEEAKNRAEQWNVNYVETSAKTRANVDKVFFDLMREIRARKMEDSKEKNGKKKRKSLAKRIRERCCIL
# UniProt Q9HB90, sequence (Q9HB90 whole entry, looked up): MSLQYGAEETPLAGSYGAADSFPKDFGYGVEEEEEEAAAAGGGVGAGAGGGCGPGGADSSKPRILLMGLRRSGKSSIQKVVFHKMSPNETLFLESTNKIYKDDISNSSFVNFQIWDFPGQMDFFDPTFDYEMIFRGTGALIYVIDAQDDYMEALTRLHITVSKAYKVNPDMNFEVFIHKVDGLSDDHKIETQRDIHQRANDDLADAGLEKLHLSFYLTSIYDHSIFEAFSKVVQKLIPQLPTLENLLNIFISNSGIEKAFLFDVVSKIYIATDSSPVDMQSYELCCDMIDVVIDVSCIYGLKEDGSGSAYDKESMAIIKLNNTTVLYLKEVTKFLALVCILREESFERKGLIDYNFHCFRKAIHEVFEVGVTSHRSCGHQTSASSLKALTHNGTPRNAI
# UniProt Q9NX18, sequence (Q9NX18 whole entry, looked up): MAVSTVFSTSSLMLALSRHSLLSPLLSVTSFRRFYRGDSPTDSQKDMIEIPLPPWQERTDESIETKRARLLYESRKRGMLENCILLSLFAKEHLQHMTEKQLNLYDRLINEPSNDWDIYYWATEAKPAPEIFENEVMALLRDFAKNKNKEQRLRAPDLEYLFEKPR
row,Target,log2 fold change
1,SLBP (UniProt Q14493),0.11
2,RDH10 (UniProt Q8IZV5),-0.031
3,SAFB2 (UniProt Q14151),0.17
4,SEC23A (UniProt Q15436),-0.011
5,SCG3 (UniProt Q8WXD2),0.075
6,RUFY1 (UniProt Q96T51),-0.052
7,SLC19A1 (UniProt P41440),0.11
8,SFXN5 (UniProt Q8TD22),-0.3 (active)
9,RAC3 (UniProt P60763),0.015
10,RPRD1B (UniProt Q9NQG5),-0.036
11,SDHC (UniProt Q99643),0
12,RRAGC (UniProt Q9HB90),-0.07
13,RPS19 (UniProt P39019),0.242
14,RHEB (UniProt Q15382),0.01
15,RBM17 (UniProt Q96I25),-0.056
16,SIRT2 (UniProt Q8IXJ6),-0.041
17,RBM12 (UniProt Q9NTZ6),0.026

row,Target,log2 fold change
1,SASH1 (UniProt O94885),-0.052
2,RPS20 isoform 2 (UniProt P60866),0.178
3,RPP14 (UniProt O95059),0.045
4,RBM25 (UniProt P49756),-0.067
5,RCOR1 (UniProt Q9UKL0),0.011
6,RPS12 (UniProt P25398),0.112
7,RAB9A (UniProt P51151),-0.073
8,REL (UniProt Q04864),-0.185
9,RAB5C isoform 2 (UniProt P51148),-0.005
10,RPS27A (UniProt P62979),0.147
11,SKP1 (UniProt P63208),-0.003
12,RRP9 (UniProt O43818),-0.02
13,RALA (UniProt P11233),-0.026
14,SDHAF2 (UniProt Q9NX18),-0.083
15,RBM39 (UniProt Q14498),0.046
16,RNPEP (UniProt Q9H4A4),0.003
